# HCV inh: inhibitors of hepatitis C virus infection | Huh7.5.1 HCVcc-Cre infection, luciferase reporter, 44 h | AID 651820 | actives 3.4% (n = 340,000) | Potency, µM (doses to about 41.8 µM), most hits filed as inhibitors; active = well fitted inhibition curve with a large enough effect; inconclusive = small, poorly fitted or top-dose-only effect, or another doubt; inactive = no such curve, though single readings can be large or run the other way
#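 1,000 cells/well; 4 h culture; + compound; + HCVcc-Cre (~0.5 moi); 44 h; luciferase substrate, RT 15 min; read 15 sec.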
# Marburg entry inh: blocks Marburg virus binding to or entry into cells; AID 540276; Marburg virus pseudotyped entry inhibition, cell reporter; actives 1.8% (n = 300,000); Potency, µM (titrated, usually from 37.8 µM), usual class: inhibitors; calls by dose curve; tested in HEK293 cells
# Lassa entry inh: inhibitors of Lassa virus binding or cell entry | Lassa virus pseudotype entry inhibition, cell reporter | Potency, µM (series often up to 37.9 µM), usual class: inhibitors | actives 1.2% (n = 300,000) | AID 540256; calls by dose curve; tested in HEK293 cells; note: nearly all actives have a fitted effect of over 50% in size
# HCMV antiviral: blocks human cytomegalovirus replication. HFF cells, HCMV-luciferase reporter, 72 h; stronger effect = lower value. activity change, negative = inhibition, % at 57.5 µM. actives 4.5% (n = 410,000). AID 1259415; in the data active = activity change below about -60%; inconclusive = no clear call, values can overlap the other calls; inactive = above about -39%
#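 Two-dose cell screen: HFF monolayers treated with compounds and infected with luciferase-expressing HCMV at 1 PFU/cell, 72 h at 37C, then lysed for luciferase measurement.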
# FMDV inh: antivirals against foot and mouth disease virus; FMDV antiviral cell-based qHTS; actives 1.2% (n = 410,000); AID 1159524; Potency, µM (titrated, usually from 57.9 µM), usual class: inhibitors; calls by dose curve; tested in HEK293T cells; note: read-out not given here; nearly all actives have a fitted effect of over 45% in size
# SARS PLP yeast: blocks SARS-CoV papain-like protease in a yeast assay | Potency, µM (series often up to 32.9 µM), usual class: activators | actives 0.19% (n = 330,000) | S. cerevisiae expressing SARS-CoV PLpro, growth rescue | AID 485353; calls by dose curve; note: nearly all actives have a fitted effect of over 55% in size
# Numbers stand for hits; n = inactive; u = inconclusive; x = no result given. Sampled rows, rich in hits. Any-hit rate of the full collection: about 8%.
SMILES,HCV inh,Marburg entry inh,Lassa entry inh,HCMV antiviral,FMDV inh,SARS PLP yeast
COc1cc(C(=O)Oc2ccccc2/C=N/NC(=O)c2ccc(C)cc2)cc(OC)c1OC,7.9µM,u,8.9µM,-99,n,n
O=C(c1nn2c(C(F)(F)F)cc(-c3cccs3)nc2c1Br)N1CCCc2ccccc21,u,n,n,n,n,n
O=C1CCCC2=C1C(c1ccc(Cl)cc1)C1C(=O)c3ccccc3C1=N2 (stereo unspecified),u,u,n,-70,u,n
COc1cccc(CNC(=O)CSc2nnc3c(n2)[nH]c2ccccc23)c1,10µM,u,x,n,u,n
COc1ccc(-c2noc(N3CCC(C(=O)Nc4cccc(C)c4C)CC3)n2)cc1,x,x,n,n,n,x
O=C(Cc1ccccc1)Nc1ccccc1C(=O)N1CCCCC1,n,x,x,n,n,n
CCOc1ccccc1N(C)C(=O)Cn1nc(Cc2cccnc2)c2ccccc2c1=O,x,n,n,-72,n,x
Oc1ccccc1N=Cc1sc2ccccc2c1Cl,n,u,n,-76,n,n
CC1CCc2cc(F)ccc2N1C(=O)CSc1nnc2c(n1)[nH]c1ccccc12 (stereo unspecified),u,u,u,-76,u,n
O=C(CN1C(=O)C2(SCC(=O)N2c2cccc(F)c2)c2ccccc21)NCCc1ccccc1 (stereo unspecified),x,x,n,-107.1,n,x
COc1ccc(C(=O)N2CCC3(CCCN(C(=O)Nc4cccc(C#N)c4)C3)CC2)cc1,x,x,x,x,n,x
COC(=O)C[C@H]1SC(=O)NC1=O,x,n,x,x,x,x
CCCCCn1c(=O)[nH]c2cc(C(=O)N3CCN(c4cccc(C)c4)C(C)C3)ccc2c1=O (stereo unspecified),x,u,u,n,15.8µM,x
CCN(CC)CCNC(C(=O)Nc1cccc(C(C)=O)c1)c1ccccc1 (stereo unspecified),n,u,n,n,n,n
CSc1ncc(Cl)c(C(=O)N(Cc2ccc(N(C)C)cc2)Cc2ccco2)n1,x,n,n,n,n,x
CCOc1ccc(CNC(=O)C2Cc3ccccc3N2C(=O)CC)cc1 (stereo unspecified),x,x,n,n,n,x
CSCc1cc(N(C)c2ccccc2)nc(-c2ccccn2)n1,2.8µM,x,x,-85,n,n
COc1ccc(-c2cc3ccc(O)c(CN4CCC(C)CC4)c3oc2=O)cc1OC,x,x,n,n,n,x
CCc1nc2ccccc2c(=O)n1NC(=O)c1c(O)c2cccc3c2n(c1=O)CCC3,n,n,n,n,n,x
CN1CCc2c(sc(N)c2C(=O)c2ccc(Cl)cc2)C1,n,n,n,n,n,n
O=C(NNc1nc(-c2ccccc2)cs1)c1ccccc1,u,u,u,n,n,n
CCOC(=O)c1nn(-c2cccc(OC)c2)c2nc(Nc3ccccc3)cc(=O)n12,11µM,n,n,n,n,n
O=C(NCCNC(=O)c1ccc(Cl)cc1Cl)c1cnccn1,n,n,n,n,n,n
Cc1ccc(S(=O)(=O)N(CC(=O)Nc2cccc(C)c2C)C(=O)N2CCN(C)CC2)cc1,n,n,n,n,n,n
CCCn1c2c(c(O)c(C(=O)Nc3ccccn3)c1=O)CCCC2,x,n,x,x,x,n
SMILES,HCV inh,Marburg entry inh,Lassa entry inh,HCMV antiviral,FMDV inh,SARS PLP yeast
Cc1ccc2nc(-c3ccc(O)c(O)c3)cn2c1,n,u,u,n,12.6µM,n
Cc1cc2c(cc1C)C(c1cccc([N+](=O)[O-])c1)CC(=O)N2 (stereo unspecified),u,4.47µM,u,n,n,n
Cc1c(C(=O)NCc2ccc(F)cc2)sc2ncnc(NCC3CCCO3)c12 (stereo unspecified),x,x,x,x,n,x
Cc1cccc(-n2c(-c3ccco3)nc3ccccc3c2=O)c1C,n,u,n,-76,n,n
COc1ccc(-c2noc(N3CCC(C(=O)N(C)c4ccccc4C)CC3)n2)cc1,11µM,x,x,u,n,n
C=CCn1c(=N)n(CC(=O)c2ccc(Br)s2)c2ccccc21,u,u,u,-74,n,n
Cn1c2ccsc2c2cnn(Cc3ccc(F)cc3)c(=O)c21,x,x,x,x,x,n
